Drawing on ChEMBL document CHEMBL4513216, “Probing the Open Global Health Chemical Diversity Library for Multistage-Active Starting Points for Next-Generation Antimalarials” (ACS Infect Dis, 2020), this text covers INHIBITION for 53 compounds.

Hit rate of the full screen: of about 68,000 compounds, about 2,700 (4%) showed an effect of 50% or more. The entries come from a sample that favours strong results as a whole.

The subject of this test is Plasmodium berghei. Description: Screen against P. berghei liver stage (PbLuc), transformed with Luciferase, at 2uM. Type of test: functional, HepG2. The settings on record: tested at 2 uM.
On to `COc1ccc(F)cc1C(=O)N1CC(c2ccncc2)C1`, for which the INHIBITION turned out to be -26.81%.

Consider `COCCS(=O)(=O)Nc1ccc(-n2cncn2)c(F)c1`, for which the INHIBITION is 3.33%.

As for `COc1ccc(OC)c(CN2CCC(c3cc(O)nc(C)n3)C2)c1` (stereo not drawn), the INHIBITION came out at -111.32%.

`COc1ccc(NC(=O)Cc2c(C)nn(C)c2C)cc1F`: the INHIBITION is listed as 18.15%.

`Cc1ccn(CC(=O)NCCCOc2ccccc2F)c(=O)c1`: the INHIBITION is listed as 15.2%.

As to `CCc1cccc(NC(=O)CCC(=O)N(C)Cc2nc(C)c[nH]2)c1`, the INHIBITION came out at -53.55%.

`COCC(NC(=O)c1ccoc1C)c1cccc(C(F)(F)F)c1` (stereo not drawn): the INHIBITION worked out at 74.22%.

In the case of `Cn1cc(CN(CC2(O)CNCCOC2)C2CCCCC2)cn1` (stereo not drawn), the INHIBITION is on record as 0.17%.

In the case of `CC(=O)N1CCC(Oc2ccc(Cl)cn2)CC1`, the INHIBITION was found to be 64.16%.

For the compound `CCCC(=O)N1CCCCC1c1nc(N(C)C)ncc1-c1cc(C)no1` (stereo not drawn), the INHIBITION was -54.53%.

With `CNC1CCN(C2CCN(c3ccc(-c4ccco4)cc3)CC2)CC1`, the INHIBITION came out at 7.67%.

With `CN1CCN(Cc2cccc(NCc3ncc[nH]3)c2)CC1`, the INHIBITION is on record as 8.37%.

Turning to `CC(=O)N1CCOC2(CCN(C(=O)c3cnoc3C)CC2)C1`, the INHIBITION turned out to be -21.09%.

For `Cc1ccc(CN2C[C@@H](OCc3ccccn3)[C@H]3COC[C@H]32)o1`, the INHIBITION was -4.92%.

With `Cc1cc(C(F)(F)F)nc(CNC(=O)CCC2CCCN(C)C2)n1` (stereo not drawn), the INHIBITION came out at -28.09%.

For the compound `CCS(=O)(=O)c1ccc2oc([C@H]3CCN(Cc4cccnc4)C3)nc2c1`, the INHIBITION is 16.12%.

`O=c1[nH]c(NCCO)nc2c1C1(CCCCC1)Cc1ccccc1-2`: the INHIBITION is given as 53.55%.

For `CCCN1CCN(C(=O)c2scnc2C)CC1`, the INHIBITION is -21.84%.

Regarding `Cc1nc(C)c(C(=O)N2CCCC(c3cnccn3)C2)s1` (stereo not drawn), the INHIBITION is 38.65%.

With `C=C(C)CN(Cc1cccc(O)c1)C1CCC(O)CC1` (stereo not drawn), the INHIBITION is given as 6.55%.

On to `CC(C(=O)N1CCc2sccc2C1)N1CCC(S(N)(=O)=O)CC1` (stereo not drawn), for which the INHIBITION is recorded as 44.37%.

On to `COc1ccc(-c2nc(C(=O)NCC3CCOC3)cs2)cc1OC` (stereo not drawn), for which the INHIBITION was determined as 60.09%.

As for `O=C1CCC2(CCCN(C(=O)Cc3ccccn3)C2)N1` (stereo not drawn), the INHIBITION turned out to be 29.85%.

Turning to `CC(C)c1nc(CSc2nnc(-c3cccs3)n2CC(N)=O)no1`, the INHIBITION is reported as 51.4%.

For `CCC(C)n1cnc(S(=O)(=O)N(Cc2cccnc2)C(C)C)c1` (stereo not drawn), the INHIBITION is listed as 59.03%.

Turning to `Cn1ccc(C(=O)N2CCC(Cc3cccc4cccnc34)C2)n1` (stereo not drawn), the INHIBITION came out at 9.79%.

Consider `Cc1cc(C(=O)NCc2cccnc2OC(C)C)no1`, for which the INHIBITION turned out to be 51.19%.

As to `FC1(F)CCN(Cc2ccccn2)CC12CCN(c1cccnc1)C2` (stereo not drawn), the INHIBITION is reported as 2.07%.

On to `CC(=O)Nc1ccc(C(=O)NCCCn2cccc2)cc1`, for which the INHIBITION was 30.58%.

On to `CCC(C)N(Cc1ccncc1)C(=O)CCSC` (stereo not drawn), for which the INHIBITION came to -20.95%.

As for `COCCn1cc(NC(=O)NCC(C)N2CCOCC2)cn1` (stereo not drawn), the INHIBITION is on record as 20.77%.

Consider `Cc1nonc1CN(C)Cc1c[nH]nc1-c1ccc(F)cc1F`, for which the INHIBITION is 2.59%.

As for `CCc1cnc(N2C[C@@H]3C[C@H](C(=O)NC)[C@H](C2)O3)nc1`, the INHIBITION is listed as 18.91%.

Turning to `COc1ccc(Cl)cc1C(=O)N1C[C@H](C(C)C)[C@@H](N)C1`, the INHIBITION worked out at 5.88%.

`COC(=O)c1cccc(S(=O)(=O)NC(=O)c2ccccc2F)c1`: the INHIBITION was determined as 0%.

For the compound `Cc1ccc(CCN2CCC(N(C)Cc3noc(C4CC4)n3)C2)cc1` (stereo not drawn), the INHIBITION came out at 54.85%.

Turning to `O=C([C@H]1C[C@H]2OCC[C@H]2N(Cc2ccccc2F)C1)N1CCCCO1`, the INHIBITION is on record as 29.33%.

`CC(Cn1cncn1)NC1CCN(Cc2cccc(O)c2)CC1` (stereo not drawn): the INHIBITION is recorded as -6.77%.

Take `CCN(Cc1ccncc1)C1CCCN(Cc2ccc(F)cc2OC)C1` (stereo not drawn): the INHIBITION is 51.42%.

For `Cc1c(NC(=O)NC2CCCC2)cccc1C(=O)N1CCSCC1`, the INHIBITION turned out to be -12.09%.

Regarding `Cc1cccc(CN2CC[C@@H]3[C@@H]2CCN3C(=O)c2cc(C)on2)n1`, the INHIBITION turned out to be 26.01%.

With `CCCN1C[C@H](NC(=O)c2ccccc2F)[C@@H](c2ccc(OC)cc2)C1`, the INHIBITION is 16.55%.

With `COc1c(CNCCNC(=O)c2ccc(C)c(F)c2)c(C)nn1C`, the INHIBITION amounted to -45.21%.

Take `CC(NCC1CCN(CCO)CC1)c1ccc(C(F)(F)F)cc1` (stereo not drawn): the INHIBITION is 55.39%.

In the case of `O=C(NCCCn1nc2ccccn2c1=O)NC1CCC(O)CC1` (stereo not drawn), the INHIBITION is 8.3%.

As for `N#Cc1cccc(OCCN2CCCC2C(=O)N2CCSCC2)c1` (stereo not drawn), the INHIBITION is 9.04%.

Consider `CC(C)CN1CCCn2nc(CNC(=O)Cc3cccc(O)c3)cc2C1`, for which the INHIBITION is recorded as 49.95%.

Regarding `CCc1cnc(CN(C(C)=O)C2CCN(CCN3CCCCC3)C2)o1` (stereo not drawn), the INHIBITION amounted to 56.02%.

For the compound `CC1CN(C(=O)NCCCn2cncn2)CCO1` (stereo not drawn), the INHIBITION was -7.02%.

As to `CC(O)CN1CCC(CNCc2cccc(C(F)(F)F)c2)CC1` (stereo not drawn), the INHIBITION was -32.84%.

On to `O=C(CC(F)(F)F)NCC(O)c1ccc2ccccc2c1` (stereo not drawn), for which the INHIBITION is 23.81%.

`CCNc1cc2c(nn1)CCN(C(=O)C1Cc3ccccc3S1)C2` (stereo not drawn): the INHIBITION turned out to be 27.6%.

As for `O=C([C@@H]1CCCN1c1nccc(Nc2ccccc2)n1)N1CCCCC1`, the INHIBITION is reported as -16.43%.
